The record followed here is PubChem BioAssay (NCATS).

Records with an inconclusive call do not appear. A call without a number means that no potency is given here. Activity calls are given as the source filed them. Calls follow the shape of the dose curve; as a rule, active = well fitted inhibition curve with a large enough effect; inconclusive = small, poorly fitted or top-dose-only effect; inactive = flat fitted curve, though single readings scatter.
Potency is read from the fitted curve at half-maximal effect.

Sequence of Luciferin 4-monooxygenase (Photinus pyralis) (P08659 whole entry, looked up): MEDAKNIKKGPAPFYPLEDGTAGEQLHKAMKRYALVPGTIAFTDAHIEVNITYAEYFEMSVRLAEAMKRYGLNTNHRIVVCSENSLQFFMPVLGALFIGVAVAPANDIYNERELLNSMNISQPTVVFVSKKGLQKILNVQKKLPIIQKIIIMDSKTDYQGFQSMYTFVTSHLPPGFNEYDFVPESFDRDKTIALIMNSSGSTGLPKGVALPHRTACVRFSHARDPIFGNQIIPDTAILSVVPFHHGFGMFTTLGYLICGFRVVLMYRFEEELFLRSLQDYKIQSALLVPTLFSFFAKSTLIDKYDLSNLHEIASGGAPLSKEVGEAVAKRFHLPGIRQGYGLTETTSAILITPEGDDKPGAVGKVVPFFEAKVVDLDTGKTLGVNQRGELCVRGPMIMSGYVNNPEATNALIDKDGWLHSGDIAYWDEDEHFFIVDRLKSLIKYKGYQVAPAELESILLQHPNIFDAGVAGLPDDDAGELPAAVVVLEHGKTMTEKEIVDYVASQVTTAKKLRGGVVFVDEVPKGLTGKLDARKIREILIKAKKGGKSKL

This experiment addresses Luciferin 4-monooxygenase (Photinus pyralis) (UniProt P08659). Put plainly: Biochemical firefly luciferase enzyme assay for NPC (AID 624030). Also: nearly all actives have a fitted effect of over 70% in size. As to conditions: purified P. pyralis luciferase, luminescence, 5 min; series mostly up to 58.6 µM. An excerpt: Charcot-Marie-Tooth-Association [CMTA] National Center for Advancing Translational Sciences [NCATS] Charcot-Marie-Tooth (CMT) disease was first characterized by Jean-Martin Charcot and Pierre Marie in France and, independently, by Howard Henry Tooth in England in 1886. CMT is one of the most common inherited neurological diseases, affecting approximately 1 in 2,500 Americans. […] The most prevalent type of CMT is known as CMT1A and caused by a duplication of the PMP22 gene which leads to over-expression of this protein. PMP22 is a glycosylated intrinsic membrane protein accounting for 2-5% of the myelin protein content, and its over-expression results in demyelination and subsequently axonal loss. A pair of cellular transcription-based assays was developed in the S16 rat Schwann cell lines (Hai, M., et al., 2002) stably transfected with orthogonal reporters - firefly luciferase (Fluc) and beta-lactamase (beta-Lac) - whose expression is driven by an intronic regulatory element of the PMP22 gene (Jones, E.A., et al., 2011) to recapitulate endogenous expression of PMP22. A comprehensive library of approved drugs, the NCGC Pharmaceutical Collection (Huang, R., et al., 2011), was screened in the cross-validating platform of the orthogonal reporter assays to identify drug modulators inhibitory towards PMP22 expression. A set of counter-screens was devised to address non-specific activity of the library. An ATP-dependent CellTiter-Glo assay (developed by Promega Corp) was utilized to control cell viability. In addition, biochemical Fluc enzyme assay was performed to assess direct inhibition of the Fluc enzymatic activity. References Hai, M., Muja, N., DeVries, G.H., Quarles, R.H. and Patel, P.I. Comparative analysis of Schwann cell lines as model systems for myelin gene transcription studies. J Neurosci Res, 2002. 69(4): pp 497-508 Huang, R., Southall, N., Wang, Y., Yasgar A., Shinn P., Jadhav, A. , Nguyen, D.-T. and Austin, C.P., The NCGC pharmaceutical collection: a comprehensive resource of clinically approved drugs enabling repurposing and chemical genomics. Sci Transl Med, 2011. 3(80): p. 80ps16.
Compounds were transferred to the plates in 23nl, and one microliter/well luciferase enzyme-buffer solution (10 nM P. pyralis luciferase and 50 mM Tris Acetate final concentrations) was dispensed yielding a final reaction volume of […]. Luciferase luminescence was measured by a ViewLux plate reader within 5 minutes of enzyme-buffer addition. The % activity was determined by normalizing to the average readings of PTC124 (a positive control) relative to DMSO (0% Activity). The concentration-effect curves were then classified based on curve quality (r2), response magnitude and degree of measured activity.
As for `NS(=O)(=O)c1ccc(NC(=O)CCC(=O)O)cc1`, the Potency entry is “inactive”.
As for `CC(C)CCCC(C)CCCC(C)CCCCC(C)CCCC(C)CCCC(C)C` (stereo not given), the entry is “inactive”; as for `CC1CCc2cc(F)cc3c(=O)c(C(=O)O)cn1c23` (stereo not given), “inactive”.
As for `Cc1cccc(C(=O)O)c1O`, the entry is “inactive”.
Take `O=C(OOC(=O)c1ccccc1)c1ccccc1`: the Potency entry was “inactive”.
As for `CC(O)CCCCn1c(=O)c2c(ncn2C)n(C)c1=O` (stereo not given), the entry is “inactive”.
As to `C[C@@H](N)C(=O)O`, the Potency entry was “inactive”.
As to `CC(C)=CCC/C(C)=C/CO`, the Potency entry was “inactive”.
As for `O=C(O)c1ccccc1C(=O)Nc1ccc(S(=O)(=O)Nc2nccs2)cc1`, the entry is “inactive”; as for `O=C(O)c1ccc[n+]([O-])c1`, “inactive”.
As for `CC(=O)Nc1cccc(O)c1`, the entry is “inactive”; as for `CCCCCCCCCCOc1cc2c(=O)c(C(=O)OCC)c[nH]c2cc1OCC`, “inactive”.
For `CC(=O)N[C@@H](Cc1ccc(O)cc1)C(=O)O`, the Potency result was “inactive”.
As for `CC1CC(OC(=O)c2ccccc2O)CC(C)(C)C1` (stereo not given), the entry is “inactive”; as for `CN(C(=O)c1c(O)c2ccccc2n(C)c1=O)c1ccccc1`, “inactive”; as for `CCS(=O)(=O)CCn1c([N+](=O)[O-])cnc1C`, “inactive”.
As for `NC(=O)CCCCC1CCSS1` (stereo not given), the entry is “inactive”; as for `COC(=O)c1ccccc1C(=O)c1ccc(OCCN2CCCCC2)cc1`, “inactive”; as for `COc1ccccc1OC(=O)Oc1ccccc1OC`, “inactive”.
As for `CCCCCCCC(=O)OCC(COC(=O)CCCCCCC)OC(=O)CCCCCCC`, the entry is “inactive”; as for `CCN(CC)CCOC(=O)C(c1ccccc1)c1ccccc1`, “inactive”.
Turning to `Cc1cc(OI)c(C(C)C)cc1-c1cc(C(C)C)c(OI)cc1C`, the Potency result was “inactive”.
Turning to `CC(CSC(=O)c1ccccc1)C(=O)N1C[C@@H](Sc2ccccc2)C[C@H]1C(=O)O` (stereo not given in full), the Potency entry was “inactive”.
Regarding `CN1CCCN=C1COC(=O)C(O)(c1ccccc1)C1CCCCC1` (stereo not given), the Potency entry is “inactive”.
As to `CCCCCC(N)=O`, the Potency entry is “inactive”.
As for `CC(=O)Nc1ccc(C(=O)O)cc1`, the entry is “inactive”.
As for `CCN1CC(CCN2CCOCC2)C(c2ccccc2)(c2ccccc2)C1=O` (stereo not given), the entry is “inactive”.
As for `COC(=O)c1ccc(O)cc1`, the entry is “inactive”; as for `CCc1cccc(CC)c1NC(=O)CN(CC(=O)O)CC(=O)O`, “inactive”.
Consider `Cn1c([N+](=O)[O-])cnc1COC(N)=O`, for which the Potency result was “inactive”.
For `C[C@@H]1O[C@@H](OC[C@H]2O[C@@H](Oc3c(-c4ccc(O)c(O)c4)oc4cc(O)cc(O)c4c3=O)[C@H](O)[C@@H](O)[C@@H]2O)[C@H](O)[C@H](O)[C@H]1O`, the Potency entry is “inactive”.
Take `NS(=O)(=O)c1ccc(C(=O)O)cc1`: the Potency entry was “inactive”.
As for `OCC(O)CS` (stereo not given), the entry is “inactive”; as for `CC(=O)N(CC(O)CO)c1c(I)c(C(=O)NCC(O)CO)c(I)c(C(=O)NCC(O)CO)c1I` (stereo not given), “inactive”.
With `c1ccc2[nH]ccc2c1`, the Potency entry was “inactive”.
As for `COc1ccccc1Oc1c(NS(=O)(=O)c2ccc(C(C)(C)C)cc2)nc(-c2ncccn2)nc1OCCO`, the entry is “inactive”; as for `Cc1ccccc1N=Nc1ccc(N=Nc2c(O)ccc3ccccc23)c(C)c1`, “inactive”.
As for `O=C(O)Cn1c(C(=O)Nc2nc(-c3ccccc3Cl)cs2)cc2ccccc21`, the figure is 12.8 µM (active); as for `COc1ccc(Cc2cnc(N)nc2N)cc1OC`, “inactive”; as for `CCN(CC)S(=O)(=O)c1ccc(C(=O)O)cc1`, “inactive”.
